# Values joined by “and” are separate entries in the source; they are usually repeats but may differ in a detail not shown here. Equal values may be shown once. Compounds without any hit were thinned out: in the full panel of roughly 79,000, 15% have a hit. Some compounds were tested as several samples or in several runs, with calls that do not always agree. Active and inactive are the calls of the source. Cut-off read from the data, not from the text of the source: active = growth inhibition above about 70%; inactive = the rest.
# Legend:
# [1] = NCI Yeast Anticancer Drug Screen. Data for the mec2-1 strain (AID 157); conditions: S. cerevisiae mec2-1 strain, stronger effect = higher value
# Summary of the method: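 Vehicle-treated cultures served as reference for growth inhibition of compound-exposed mec2-1 yeast.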
# [2] = NCI Yeast Anticancer Drug Screen. Data for the rad14 strain (AID 159);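 note: 0% = growth of vehicle-treated control cultures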; conditions: S. cerevisiae rad14 strain growth inhibition, stronger effect = higher value
# Summary of the method: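 A mutant yeast strain defective in DNA damage repair is treated with compound; inhibition of its growth is scored against untreated, vehicle-exposed cultures.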
# [3] = NCI Yeast Anticancer Drug Screen. Data for the sgs1 mgt1 strain (AID 161);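 note: 0% = growth of cultures given vehicle only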; conditions: S. cerevisiae sgs1 mgt1 strain, stronger effect = higher value
# Summary of the method: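 Test agents were incubated with a DNA-repair-mutant yeast strain. Growth was then read and compared against vehicle-treated controls.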
# [4] = NCI Yeast Anticancer Drug Screen. Data for the CLN2oe strain (AID 163);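 note: 0% = growth of vehicle-only control cultures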; conditions: S. cerevisiae CLN2oe strain, stronger effect = higher value
# Summary of the method: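 Inhibition relative to vehicle-treated yeast is reported. Cells: strain with genetic alteration in cell-cycle control, grown with compound.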
# [5] = NCI Yeast Anticancer Drug Screen. Data for the cln2 rad14 strain (AID 165);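 note: 0% = growth equal to vehicle treated cultures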; conditions: S. cerevisiae cln2 rad14 strain, stronger effect = higher value
# Summary of the method: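 Each compound was tested on cln2 rad14 yeast. Inhibition of growth was calculated against vehicle-exposed controls.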
# [6] = NCI Yeast Anticancer Drug Screen. Data for the bub3 strain (AID 167); conditions: S. cerevisiae bub3 mutant strain, stronger effect = higher value
# Summary of the method: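 Steps: expose the mutant yeast strain to compound; grow alongside vehicle-treated cultures; measure growth; express inhibition against the vehicle cultures.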
# [7] = NCI Yeast Anticancer Drug Screen. Data for the wt2 strain (AID 169);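 note: 0% = growth of vehicle-treated yeast cultures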; conditions: S. cerevisiae wt2 strain growth inhibition, stronger effect = higher value
# Summary of the method: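 Inhibition of yeast growth was determined after compound treatment, normalised to controls receiving only vehicle.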
# [8] = NCI Yeast Anticancer Drug Screen. Data for the mlh1 strain (AID 171);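 note: 0% = growth of vehicle-treated control cultures of the same strain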; conditions: S. cerevisiae mlh1 strain growth inhibition, stronger effect = higher value
# Summary of the method: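 Vehicle-normalised growth inhibition of a repair- or checkpoint-altered yeast strain following compound treatment.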
# [9] = NCI Yeast Anticancer Drug Screen. Data for the sgs1 strain (AID 173);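 note: 0% = growth of vehicle-only control cultures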; conditions: S. cerevisiae sgs1 mutant, stronger effect = higher value
# Summary of the method: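 Screen format: yeast with repair or checkpoint alterations, compound exposure, growth read relative to vehicle.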
# [10] = NCI Yeast Anticancer Drug Screen. Data for the mlh1 rad18 strain (AID 175); conditions: S. cerevisiae mlh1 rad18 strain growth inhibition, stronger effect = higher value
# Summary of the method: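 Vehicle-treated cultures served as the reference for growth inhibition in a yeast strain carrying DNA damage repair alterations exposed to each compound.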
# [11] = NCI Yeast Anticancer Drug Screen. Data for the rad52 strain (AID 147);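 note: 0% = growth of vehicle-treated control cultures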; conditions: S. cerevisiae rad52 mutant growth inhibition, stronger effect = higher value
# Summary of the method: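 Vehicle-treated cultures served as the reference for growth inhibition of compound-exposed yeast bearing a DNA repair mutation.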
# [12] = NCI Yeast Anticancer Drug Screen. Data for the wt1 strain (AID 149);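 note: 0% = growth of vehicle-treated wt1 cultures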; conditions: S. cerevisiae wt1 strain (SPY 50644) growth inhibition, stronger effect = higher value
# Summary of the method: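 Compounds are added to wt1 yeast cultures. Growth is then measured. Inhibition is expressed relative to vehicle-treated controls.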
# [13] = NCI Yeast Anticancer Drug Screen. Data for the rad50EPP+ strain (AID 151);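 note: 0% = growth of vehicle-treated control cultures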; conditions: S. cerevisiae rad50 mutant strain, stronger effect = higher value
# Summary of the method: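 In this screen, rad50EPP+ yeast were exposed to compounds. Growth inhibition was scored against vehicle-treated controls.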
# [14] = NCI Yeast Anticancer Drug Screen. Data for the mgt1 strain (AID 153); conditions: S. cerevisiae mgt1 mutant growth inhibition, stronger effect = higher value
# Summary of the method: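 mgt1 strain exposed; growth vs vehicle control recorded as inhibition.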
# [15] = NCI Yeast Anticancer Drug Screen. Data for the rad50 strain (AID 155);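 note: 0% = growth of vehicle-only cultures of the same strain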; conditions: S. cerevisiae rad50 strain growth inhibition, stronger effect = higher value
# Summary of the method: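 Inhibition values express reduced yeast growth in compound-treated cultures relative to vehicle-treated controls.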
# [16] = NCI Yeast Anticancer Drug Screen. Data for the rad18 strain (AID 177); conditions: S. cerevisiae rad18 mutant growth inhibition, stronger effect = higher value
# Summary of the method: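 Test articles were incubated with altered yeast defective in DNA damage repair. Results are given as inhibition of growth versus vehicle.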
# [17] = at 5.0 µM (retest, dose inferred, filed as 0.5)
# [18] = at 50.0 µM (retest, dose inferred, filed as 5.0)
smiles,measurement,setting,value
COc1ccc(C(NCCNC(c2ccc(OC)c(OC)c2)c2cc3c(cc2O)OCO3)c2cc3c(cc2O)OCO3)cc1OC (stereo unspecified),growth inhibition,[1]; [17],-11% (inactive)
same,growth inhibition,[1]; at 11.0 µM,9% (inactive)
same,growth inhibition,[1]; at 33.0 µM,78% (active)
same,growth inhibition,[1]; [18],95% (active)
same,growth inhibition,[1]; at 50.0 µM,27.9% (inactive)
same,growth inhibition,[1]; at 100.0 µM,99% (active)
same,growth inhibition,[2]; at 1.2 µM,1% (inactive)
same,growth inhibition,[2]; at 3.7 µM,5% (inactive)
same,growth inhibition,[2]; at 11.0 µM,27% (inactive)
same,growth inhibition,[2]; at 33.0 µM,92% (active)
same,growth inhibition,[2]; at 100.0 µM,99% (active)
same,growth inhibition,[3]; [17],4% (inactive)
same,growth inhibition,[3]; [18],48% (inactive)
same,growth inhibition,[3]; at 50.0 µM,72.2% (active)
same,growth inhibition,[4]; at 1.2 µM,-6% (inactive)
same,growth inhibition,[4]; at 3.7 µM,1% (inactive)
same,growth inhibition,[4]; at 11.0 µM,7% (inactive)
same,growth inhibition,[4]; at 33.0 µM,18% (inactive)
same,growth inhibition,[4]; at 100.0 µM,98% (active)
same,growth inhibition,[5]; [17],-29% (inactive)
same,growth inhibition,[5]; [18],23% (inactive)
same,growth inhibition,[5]; at 50.0 µM,41.2% (inactive)
same,growth inhibition,[6]; at 1.2 µM,-1% (inactive)
same,growth inhibition,[6]; at 3.7 µM,-6% (inactive)
same,growth inhibition,[6]; [17],-21% (inactive)
same,growth inhibition,[6]; at 11.0 µM,0% (inactive)
same,growth inhibition,[6]; at 33.0 µM,15% (inactive)
same,growth inhibition,[6]; [18],28% (inactive)
same,growth inhibition,[6]; at 50.0 µM,54.8% (inactive)
same,growth inhibition,[6]; at 100.0 µM,98% (active)
same,growth inhibition,[7]; at 1.2 µM,-1% (inactive)
same,growth inhibition,[7]; at 3.7 µM,-2% (inactive)
same,growth inhibition,[7]; at 11.0 µM,7% (inactive)
same,growth inhibition,[7]; at 33.0 µM,50% (inactive)
same,growth inhibition,[7]; at 100.0 µM,99% (active)
same,growth inhibition,[8]; at 1.2 µM,2% (inactive)
same,growth inhibition,[8]; at 3.7 µM,1% (inactive)
same,growth inhibition,[8]; at 11.0 µM,12% (inactive)
same,growth inhibition,[8]; at 33.0 µM,84% (active)
same,growth inhibition,[8]; at 100.0 µM,99% (active)
same,growth inhibition,[9]; at 1.2 µM,2% (inactive)
same,growth inhibition,[9]; at 3.7 µM,0% (inactive)
same,growth inhibition,[9]; at 11.0 µM,4% (inactive)
same,growth inhibition,[9]; at 33.0 µM,63% (inactive)
same,growth inhibition,[9]; at 100.0 µM,99% (active)
same,growth inhibition,[10]; [17],-29% (inactive)
same,growth inhibition,[10]; [18],34% (inactive)
same,growth inhibition,[10]; at 50.0 µM,46.6% (inactive)
O=C(C[n+]1ccc2ccccc2c1)c1ccc2ccccc2c1,growth inhibition,[11]; at 1.2 µM,10% (inactive)
same,growth inhibition,[11]; at 3.7 µM,-1% (inactive)
same,growth inhibition,[11]; at 11.0 µM,7% (inactive)
same,growth inhibition,[11]; at 33.0 µM,20% (inactive)
same,growth inhibition,[11]; at 100.0 µM,99% (active)
same,growth inhibition,[12]; at 1.2 µM,-6% (inactive)
same,growth inhibition,[12]; at 3.7 µM,-17% (inactive)
same,growth inhibition,[12]; at 11.0 µM,-24% (inactive)
same,growth inhibition,[12]; at 33.0 µM,-22% (inactive)
same,growth inhibition,[12]; at 100.0 µM,97% (active)
same,growth inhibition,[13]; at 1.2 µM,-19% (inactive)
same,growth inhibition,[13]; at 3.7 µM,-42% (inactive)
same,growth inhibition,[13]; at 11.0 µM,-35% (inactive)
same,growth inhibition,[13]; at 33.0 µM,-20% (inactive)
same,growth inhibition,[13]; at 100.0 µM,74% (active)
same,growth inhibition,[14]; at 1.2 µM,-18% (inactive)
same,growth inhibition,[14]; at 3.7 µM,-7% (inactive)
same,growth inhibition,[14]; at 11.0 µM,-32% (inactive)
same,growth inhibition,[14]; at 33.0 µM,-13% (inactive)
same,growth inhibition,[14]; at 100.0 µM,98% (active)
same,growth inhibition,[15]; at 1.2 µM,-20% (inactive)
same,growth inhibition,[15]; at 3.7 µM,-26% (inactive)
same,growth inhibition,[15]; [17],51% (inactive)
same,growth inhibition,[15]; at 11.0 µM,-30% (inactive)
same,growth inhibition,[15]; at 33.0 µM,-7% (inactive)
same,growth inhibition,[15]; [18],100% (active)
same,growth inhibition,[15]; at 50.0 µM,-28.4% (inactive) and 85.2% (active)
same,growth inhibition,[15]; at 100.0 µM,98% (active)
same,growth inhibition,[1]; at 1.2 µM,-37% (inactive)
same,growth inhibition,[1]; at 3.7 µM,-23% (inactive)
same,growth inhibition,[1]; [17],64% (inactive)
same,growth inhibition,[1]; at 11.0 µM,-77% (inactive)
same,growth inhibition,[1]; at 33.0 µM,-41% (inactive)
same,growth inhibition,[1]; [18],99% (active)
same,growth inhibition,[1]; at 50.0 µM,-5.2% (inactive) and 39.1% (inactive)
same,growth inhibition,[1]; at 100.0 µM,98% (active)
same,growth inhibition,[2]; at 1.2 µM,-45% (inactive)
same,growth inhibition,[2]; at 3.7 µM,-44% (inactive)
same,growth inhibition,[2]; at 11.0 µM,-36% (inactive)
same,growth inhibition,[2]; at 33.0 µM,11% (inactive)
same,growth inhibition,[2]; at 100.0 µM,97% (active)
same,growth inhibition,[3]; [17],-46% (inactive)
same,growth inhibition,[3]; [18],77% (active)
same,growth inhibition,[3]; at 50.0 µM,-9.25% (inactive) and 61.6% (inactive)
same,growth inhibition,[4]; at 1.2 µM,8% (inactive)
same,growth inhibition,[4]; at 3.7 µM,-9% (inactive)
same,growth inhibition,[4]; at 11.0 µM,1% (inactive)
same,growth inhibition,[4]; at 33.0 µM,13% (inactive)
same,growth inhibition,[4]; at 100.0 µM,99% (active)
same,growth inhibition,[5]; [17],19% (inactive)
same,growth inhibition,[5]; [18],81% (active)
same,growth inhibition,[5]; at 50.0 µM,-10% (inactive) and 71.2% (active)
same,growth inhibition,[6]; at 1.2 µM,-19% (inactive)
same,growth inhibition,[6]; at 3.7 µM,-12% (inactive)
same,growth inhibition,[6]; [17],-4% (inactive)
same,growth inhibition,[6]; at 11.0 µM,-27% (inactive)
same,growth inhibition,[6]; at 33.0 µM,-15% (inactive)
same,growth inhibition,[6]; [18],51% (inactive)
same,growth inhibition,[6]; at 50.0 µM,-32.4% (inactive) and 71.7% (active)
same,growth inhibition,[6]; at 100.0 µM,98% (active)
same,growth inhibition,[7]; at 1.2 µM,-37% (inactive)
same,growth inhibition,[7]; at 3.7 µM,-25% (inactive)
same,growth inhibition,[7]; at 11.0 µM,-53% (inactive)
same,growth inhibition,[7]; at 33.0 µM,-18% (inactive)
same,growth inhibition,[7]; at 100.0 µM,97% (active)
same,growth inhibition,[8]; at 1.2 µM,-15% (inactive)
same,growth inhibition,[8]; at 3.7 µM,-30% (inactive)
same,growth inhibition,[8]; at 11.0 µM,-36% (inactive)
same,growth inhibition,[8]; at 33.0 µM,-22% (inactive)
same,growth inhibition,[8]; at 100.0 µM,97% (active)
same,growth inhibition,[9]; at 1.2 µM,-30% (inactive)
same,growth inhibition,[9]; at 3.7 µM,-34% (inactive)
same,growth inhibition,[9]; at 11.0 µM,-34% (inactive)
same,growth inhibition,[9]; at 33.0 µM,-26% (inactive)
same,growth inhibition,[9]; at 100.0 µM,97% (active)
same,growth inhibition,[10]; [17],68% (inactive)
same,growth inhibition,[10]; [18],100% (active)
same,growth inhibition,[10]; at 50.0 µM,-11.2% (inactive) and 69.5% (inactive)
same,growth inhibition,[16]; at 1.2 µM,-21% (inactive)
same,growth inhibition,[16]; at 3.7 µM,-24% (inactive)
same,growth inhibition,[16]; at 11.0 µM,-15% (inactive)
same,growth inhibition,[16]; at 33.0 µM,-3% (inactive)
same,growth inhibition,[16]; at 100.0 µM,99% (active)

# From PubChem BioAssay (NCI)
